Pf growth 48h = Primary qHTS for delayed death inhibitors of the malarial parasite plastid, 48 hour incubation; Potency, µM (titrated, usually from 28.7 µM), most hits filed as inhibitors; 310,000 compounds, 5.9% hits; P. falciparum luciferase growth in erythrocytes, 48 h
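Here the parasites carry a stable luciferase gene and grow inside erythrocytes in Albumax-based RPMI medium with compound for one erythrocytic cycle. Activity is scored as loss of luminescent signal.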
Sm TGR block = qHTS Assay for the Inhibitors of Schistosoma Mansoni Peroxiredoxins; Schistosoma mansoni thioredoxin glutathione reductase (TGR), Q962Y6; purified TGR, DTNB reduction, TNB absorbance 405 nm; Potency, µM (highest dose often 114 µM), usual class: inhibitors; 360,000 compounds, 3% hits; AID 485364, 2010; also: nearly all actives have a fitted effect of over 60% in size
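Kinetic colorimetric format: TGR-catalysed, NADPH-driven DTNB reduction monitored via TNB absorbance. Enzyme dispensed at 20 nM; compound exposure 15 min at room temperature before reaction start.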
CHX counter = Cycloheximide Counterscreen for Small Molecule Inhibitors of Shiga Toxin | 300,000 compounds, 12% hits | cell reporter, cycloheximide protein synthesis inhibition counterscreen | max response, %; in the data active = max response mostly above about 13%, no sharp cut-off; inactive = mostly below about 14%; also: read at 38.3 µM for the half of the compounds with a filed dose
Pf growth 96h = Primary qHTS for delayed death inhibitors of the malarial parasite plastid, 96 hour incubation; 320,000 compounds, 6.9% hits; Potency, µM (titrated, usually from 28.7 µM), hits mostly inhibitors; P. falciparum luciferase reporter growth, 96 h
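Readout is luminescence from an integrated firefly luciferase in P. falciparum. Red cells, 2% hematocrit and 0.05% parasitemia final, were cultured with compound through two parasite generations (96 hours) at 37 C, 5% CO2.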
Shiga inhibitor = A qHTS for Small Molecule Inhibitors of Shiga Toxin; Vero cells, Shiga toxin protein synthesis inhibition reporter; inhibition, % at 38.7 µM; 290,000 compounds, 9.2% hits; in the data active = inhibition mostly above about 28%, no sharp cut-off; inactive = mostly below about 43%
NS1 function inh = qHTS Assay for Inhibitors of Influenza NS1 Protein Function | Potency, µM (highest dose often 46.1 µM) | 270,000 compounds, 0.4% hits | AID 2326, 2010; calls by dose curve; also: actives are rising curves; nearly all actives have a fitted effect of over 50% in size
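Compounds were scored for reversing the slow growth caused by influenza A NS1 in S. cerevisiae, measured by optical density at 600 nm. Assay medium contained 2% galactose at pH 6.0; NS1-free yeast of the same strain were the positive control.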
Large screens that a line does not name were inactive. Hits are enriched below; roughly 21% of the tested compounds scored in any of these assays. Unless noted, calls follow the shape of the dose curve; as a rule, active = well fitted curve in the direction sought with a large enough effect; inconclusive = small, poorly fitted or top-dose-only effect, or another doubt; inactive = no such curve, though single readings can be large; an effect the other way counts as inactive or inconclusive.

COC(=O)NC1CSCC1OC(=O)CCN1C(=O)c2ccccc2C1=O (stereo not drawn)	none (no result: Pf growth 96h)
Cc1ccc(S(=O)(=O)Nc2ccc(O)c3cccnc23)cc1	Pf growth 48h 6.6µM, Pf growth 96h 9.3µM
COc1ccc(CCNC(=O)c2ccc3c(c2)ncn3-c2ccc(C(C)C)cc2)cc1OC	none (no result: Pf growth 48h, CHX counter, Pf growth 96h, Shiga inhibitor, NS1 function inh)
Cc1cc(CNC(=O)c2cc(Br)ccc2Cl)nn1C	none (no result: Pf growth 96h)
CCC(C)c1ccccc1OCCn1ccnc1 (stereo not drawn)	Pf growth 48h inconclusive
COc1ccc(C(=O)C2CCCN(Cc3ccon3)C2)cc1OC (stereo not drawn)	CHX counter 57, Pf growth 96h inconclusive
CC(=O)Nc1ccc(NC(=O)CCNC(=O)c2ccccc2Cl)cc1	none
COc1ccc(CNCc2c(C(=O)O)c(C)n(Cc3ccccc3C)c2C)cc1OC	none (no result: Pf growth 48h, CHX counter, Pf growth 96h, Shiga inhibitor, NS1 function inh)
O=S(=O)(Nc1ccc(O)c2ccccc12)c1ccc(Br)cc1	Pf growth 48h 4.7µM, Sm TGR block 20µM, Pf growth 96h inconclusive
COc1ccccc1OCC(=O)NNC(=O)c1cnccn1	Pf growth 48h inconclusive
COc1ccc(Nc2nc(N)c([N+](=O)[O-])c(N3CCOCC3)n2)cc1	Pf growth 48h inconclusive, Pf growth 96h inconclusive
CCCCCOc1ccc(CSCCNC(=S)Nc2ccccc2)cc1	Pf growth 48h inconclusive, CHX counter 23.9, Pf growth 96h 10.4µM
CC1(C)Cc2nc3sc(C(=O)NCCO)c(N)c3cc2CO1	CHX counter 19, Shiga inhibitor 51
CC(C)CN1CCC(=O)N([C@H](CO)c2ccccc2)CC1	none
O=S(=O)(Nc1cccc2cccnc12)c1ccc(Br)s1	none (no result: Pf growth 48h, Sm TGR block, Pf growth 96h, NS1 function inh)
NS(=O)(=O)c1ccc(NC(=O)COC(=O)CCc2ccccc2)cc1	none
CCc1ccc(OCC(=O)Nc2ccncc2)c(Br)c1	CHX counter 30 (no result: Shiga inhibitor)
Cn1nnc(NC(=O)c2ccc(C(C)(C)C)cc2)n1	Pf growth 48h 9.3µM, CHX counter 46, Shiga inhibitor 45
Cc1sc2ncnc(N3CCC(C(=O)N(CC(C)C)c4nc5ccccc5s4)CC3)c2c1C	Pf growth 48h inconclusive, Pf growth 96h 3.7µM (no result: CHX counter, Shiga inhibitor, NS1 function inh)
Cn1c(-c2ccc(Cl)nc2)nc2ccccc21	CHX counter 14.6, Shiga inhibitor 58.1
CCN(CC)CC(=O)N1c2ccccc2Oc2c(c(=O)n(C)c(=O)n2C)C1c1cccc([N+](=O)[O-])c1 (stereo not drawn)	Pf growth 48h 5.9µM, Sm TGR block inconclusive, Pf growth 96h inconclusive
CC[n+]1ccc(C)c2cc(P(=O)(c3ccccc3)c3ccccc3)ccc21	Pf growth 48h 13µM, Pf growth 96h inconclusive
c1csc(-c2nnc(-c3ccc(N4CCOCC4)cc3)o2)c1	CHX counter 47, Shiga inhibitor 63
COc1ccc(OC)c(/C=N\NC(=O)c2ccc(-c3ccccc3)cc2)c1	Pf growth 96h inconclusive
CCCCc1c(C)nc2ccc(C(=O)OCC)cc2c1Cl	none
COc1cccc(C2(O)CC(C(F)(F)F)=NN2C(=O)c2ccccn2)c1 (stereo not drawn)	Sm TGR block inconclusive, CHX counter 38, Pf growth 96h 0.52µM, Shiga inhibitor 65
O=C(NCc1ccccn1)c1ccccc1OCc1ccc(Cl)cc1Cl	Pf growth 48h inconclusive, Pf growth 96h 15µM (no result: CHX counter, Shiga inhibitor, NS1 function inh)
CC(=O)c1ccc2noc(-c3cccc(C)c3)c2c1	Pf growth 48h inconclusive, Sm TGR block 18µM (no result: NS1 function inh)
COc1ccc(Cl)cc1NC(=O)C(C)N1Cc2ccccc2C1=O (stereo not drawn)	none (no result: Pf growth 48h, CHX counter, Pf growth 96h, Shiga inhibitor, NS1 function inh)
CS(=O)(=O)c1ccc2nc(NC(=O)c3ccc(NS(=O)(=O)c4cccc([N+](=O)[O-])c4)cc3)sc2c1	Pf growth 48h inconclusive, Pf growth 96h inconclusive
COCCn1c(=O)[nH]c(=O)c2c1nc(-c1ccc(-c3ccc(Cl)cc3[N+](=O)[O-])o1)n2Cc1ccccc1	Pf growth 48h 4.7µM, Sm TGR block 50µM, Pf growth 96h 4.1µM
Fc1ccccc1-c1nc(-c2cnccc2C(F)(F)F)no1	Pf growth 48h inconclusive, CHX counter 14.6, Pf growth 96h inconclusive
O=C(Nc1cccc(S(=O)(=O)N2CCCC2)c1)c1ccc2ccccc2n1	Pf growth 48h inconclusive, Pf growth 96h inconclusive
O=C(O)c1cccc(-c2noc(-c3ccccc3F)n2)c1	Pf growth 48h 0.301µM, Pf growth 96h inconclusive (no result: Sm TGR block, CHX counter, Shiga inhibitor, NS1 function inh)
Cc1cccc(C(=O)c2cn[nH]c2-c2ccc(C)cc2O)c1	Pf growth 96h inconclusive (no result: Shiga inhibitor)
O=S(=O)(Nc1cccc2cccnc12)c1cccs1	CHX counter 20 (no result: Pf growth 48h, Sm TGR block, Pf growth 96h, NS1 function inh)
COc1ccc(-c2nc(CS(=O)CC(=O)NC3CCCC(C)C3C)c(C)o2)cc1OC (stereo not drawn)	Sm TGR block 13µM, Pf growth 96h 12µM
Cc1ccc(OCC(=O)NCC2(N(C)C)CCCCC2)cc1C	none (no result: Pf growth 48h, CHX counter, Pf growth 96h, Shiga inhibitor, NS1 function inh)
C[n+]1ccc(/C=C/c2ccccc2O)c2ccccc21	Pf growth 48h 10µM, Pf growth 96h inconclusive (no result: NS1 function inh)
C/C(=N/NC(=O)c1ccco1)c1ccc(Br)s1	CHX counter 25.9, Shiga inhibitor 35.2
COc1ccccc1OCCNC(=O)c1ccco1	none
O=C(Cc1nn[nH]n1)c1ccccc1O	none
COc1ccc(-c2nc(-c3ccncc3)no2)c(OC)c1	CHX counter 61.3, Shiga inhibitor 110.0
COC(=O)C1=C(c2ccc(F)cc2OCc2ccccc2)C[C@@H]2CC[C@H]1N2C(=O)NCCOc1ccccc1Cl	Pf growth 48h 2.62µM, Pf growth 96h inconclusive (no result: CHX counter, Shiga inhibitor, NS1 function inh)
Cc1cccc(CS(=O)(=O)Cc2ccc(C(=O)NCCN3CCCCC3C)o2)c1 (stereo not drawn)	Sm TGR block 35.5µM
COc1ccc(CCNC(=O)C(=O)NCC2OCCN2S(=O)(=O)c2ccc3c(c2)OCCO3)cc1OC (stereo not drawn)	Pf growth 48h inconclusive, Pf growth 96h 12µM
Cc1nn(-c2ccc(F)cc2)c(N)c1C1(O)C(=O)Nc2ccccc21 (stereo not drawn)	none (no result: NS1 function inh)
O=C(O)C1C2C=CC(C2)C1C(=O)OCc1ccccc1 (stereo not drawn)	Pf growth 96h 9.3µM
Cc1ccc(NC(=O)CSCCc2ccccn2)nc1	none (no result: Pf growth 48h)
O=C(/C=C/c1ccco1)Nc1cccc(C(=O)Nc2ccccc2C(=O)O)c1	Sm TGR block 4µM
COc1cccc(C2C(C#N)=C(N)SC(c3ccccc3)C2[N+](=O)[O-])c1 (stereo not drawn)	Pf growth 48h 10.4µM, NS1 function inh inconclusive
Cc1ccc(-c2[nH]ncc2C(=O)c2cccc(F)c2)c(O)c1	Pf growth 48h inconclusive, CHX counter 8.5, Pf growth 96h inconclusive
Cc1ccc(-n2c(N)c(-c3nc4ccccc4n3C)sc2=S)cc1	Pf growth 48h 1.47µM, CHX counter 11.1
